# Source: PubChem BioAssay AID623908 (Johns Hopkins Ion Channel Center, 2012)
# About 1,500 (60%) of roughly 2,500 compounds were called active.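 Rule for the calls: active = duplicate-averaged ratio beyond 3 SD from buffer wells, up or down, though filed actives are nearly all decreases; inactive = the rest.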 The set was probably picked from earlier hits. A selection follows.
# Assay: dye ratio change in CHT-lacking host cells – cell-based, parental HEK293, membrane potential dye, counter-screen for CHT activator project (AID 623908)
# Details: parental HEK293, membrane potential dye fluorescence (FDSS); at 10 µM; measured after EC20 choline addition
row,SMILES,ratio readout change
1,CCN1CCN(c2ccc([N+](=O)[O-])cc2C#N)CC1,-38.3 (active)
2,CC[N+](CC)(CC)CCCCCCCCCC[N+](CC)(CC)CC,-41.6 (active)
3,Cc1nc2ccc(N3CCN(C)CC3)cc2nc1C,-22.9 (active)
4,CCCCCn1c(=O)c(C(=O)Nc2c(C)n(C)n(-c3ccccc3)c2=O)c(O)c2ccccc21,inactive
5,CN1CCN(c2cc(N3CCNCC3)ccc2[N+](=O)[O-])CC1,-81.4 (active)
6,CCOc1ccc(-c2cc(C)[n+](CCN(CC)CC)c(-c3ccc(OCC)cc3)c2)cc1,inactive
